As usually defined, the inhibition is the drop in the measured response relative to a control, in per cent.

Unmarked numbers belong to inactive results. Some of the results follow. Activity calls are given as the source filed them.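 The calls were made as follows, unless noted: active = mean inhibition across triplicate wells above the cutoff set by the earlier primary insulin-degrading enzyme screen (cut at about 16% in these data); inactive = the rest.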

These results are taken from PubChem BioAssay.

Experiment [1] deals with Oxytocin receptor (Homo sapiens) (UniProt P30559). The experiment can be described thus: oxytocin receptor activation, retest of hits – fluorescence, CHO-OTR cells, triplicate, confirmation (AID 434963;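 active = mean activation above about 20% derived from the earlier single-dose screen, limit read from the data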;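 also: peak over minimum fluorescence ratio per well during a 100 second FLIPR read; 0% = DMSO alone and 100% = oxytocin high control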). The note with it: Fluo-8 calcium fluorescence, agonist, at 3 µM, stronger effect = higher value.
Experiment [2] addresses Vasopressin V1a receptor (Homo sapiens) (UniProt P37288). In words: activators of vasopressin V1R in CHO cells – cell-based, triplicate, fluorescence, counter-screen for OXTR agonist project (AID 434991;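 active = mean activation over triplicate exceeds the hit threshold set in the earlier primary screen, cut at about 20% in these data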;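 also: peak over basal fluorescence ratio within a 100 second read; 0% = DMSO alone and 100% = 3 nM vasopressin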). The note with it: Fluo-8 calcium fluorescence, at 3 µM, stronger effect = higher value.
The target in experiment [3] is Photoreceptor-specific nuclear receptor (Homo sapiens) (UniProt Q9Y5X4). The experiment can be described thus: corepressor-releasing ligands of human NR2E3 – biochemical, TR-FRET, confirmation (AID 2379; in the data active = activation above about 20%). Particulars: cell-free NR2E3 corepressor release, 5 h, at 3.98 µM, stronger effect = higher value. A general note: Time-resolved FRET reads energy transfer from a long-lived donor to a nearby acceptor.

The target of experiment [4] is Peroxisome proliferator-activated receptor gamma (Homo sapiens) + Nuclear receptor corepressor 2 (Homo sapiens) (UniProt P37231+Q9Y618). The experiment can be described thus: agonists of PPARg-NCOR2 corepressor interaction, counter-screen for NR2E3 agonist project, biochemical, TR-FRET (AID 504787; in the data active = inhibition above about 20%;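 also: 0% = DMSO vehicle and 100% = wells without protein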). The note with it: TR-FRET PPARg-NCOR2 coregulator interaction, at 3.98 µM, stronger effect = higher value. On the technique in general: The purpose of a counterscreen is to sort out artefacts and off-target activity.

The target in experiment [5] is Insulin-degrading enzyme (Homo sapiens) (UniProt P14735). The experiment can be described thus: cellular IDE Abeta-cleavage inhibition – fluorescence polarization, HEK cells, FAbetaB substrate, confirmation (AID 435028).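 Also: 0% = DMSO wells and 100% = 60 µM reference IDE inhibitor Ii1.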 The note with it: at 5.59 µM, stronger effect = higher value.
The nature of experiment [6]: HEK cell viability loss – luminescence, cytotoxicity control for IDE inhibitor project (AID 449730; in the data active = inhibition above about 22%;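 also: 0% = vehicle wells and 100% = reference cytotoxic drug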). Particulars: HEK293 cytotoxicity, ATP luminescence; at 5.59 µM; stronger effect = higher value.
The nature of experiment [7]: reduced OD of V66 E. coli with T4 gene 2 phage – absorbance, RecBCD inhibitor project, confirmation (AID 651982;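 active = mean inhibition over triplicates exceeding the hit threshold derived in the original primary screen, cut at about 11% in these data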). The note with it: E. coli V66 + T4 2- phage, growth OD; at 11.9 µM; stronger effect = higher value.
The nature of experiment [8]: bacterial growth inhibition – absorbance, high throughput, counter-screen for RecBCD inhibitor project (AID 651983; in the data active = inhibition above about 20%;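 also: E. coli strain V66 grown with compound alone and no phage infection; 0% = bacteria with DMSO vehicle only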). The note with it: E. coli viability, absorbance (OD) growth; at 11.9 µM; stronger effect = higher value.
A short description of experiment [9]: reduced optical density, T4-challenged addAB+ bacteria – absorbance, E. coli V3065, T4 phage, counter-screen for RecBCD inhibitor project, confirmation (AID 651984;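 active = mean inhibition above the solvent-only control wells' mean plus 3 SD, cut at about 22% in these data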;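 also: higher means less bacterial growth from phage killing when AddAB is blocked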). Particulars: E. coli expressing H. pylori AddAB + T4 phage, OD growth; at 11.9 µM; stronger effect = higher value; gene 2 mutant T4, recBCD-deleted host.
The target in experiment [10] is Nuclear receptor coactivator 1 (Homo sapiens) (UniProt Q15788). The experiment can be described thus: NCOA1 GAL4-fusion reporter inhibition – cell-based, luminescence, quadruplicate, confirmation (AID 588820;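 active = mean inhibition above 46.68%, the untreated control wells mean plus 3 SD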;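 also: 0% = DMSO wells and 100% = gossypol 36 µM treated wells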). The note with it: HEK293 GAL4-SRC1 luciferase reporter, at 3.6 µM, stronger effect = higher value. Background: In a reporter assay the amount or activity of a reporter protein is the signal.

The nature of experiment [11]: repression of VP16-driven luciferase reporter – cell-based, luminescence, high throughput, counter-screen for SRC1 inhibitor project (AID 588824; in the data active = inhibition above about 25%). Particulars: cell-based VP16 transactivation luciferase luminescence; at 3.6 µM; stronger effect = higher value.
For experiment [12], the target named is Photoreceptor-specific nuclear receptor (Homo sapiens) (UniProt Q9Y5X4). The experiment can be described thus: retest of NR2E3-NCOR disrupting agonists – cell-based, luminescence, CHO-S two-hybrid, confirmation (AID 624378;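 active = average inhibition above a cutoff equal to the mean inhibition of all tested compounds plus one SD, cut at about 70% in these data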;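 also: 0% = DMSO in NR2E3 cells and 100% = DMSO in cells lacking NR2E3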). Particulars: CHO-S mammalian two-hybrid NR2E3-NCOR, luciferase luminescence; at 3.98 µM; stronger effect = higher value.
The nature of experiment [13]: nonselective effects on VP16 transactivation – cell-based, luminescence, CHO-S, high throughput, counter-screen for NR2E3 agonist project, confirmation (AID 624379;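 active = mean inhibition above a cutoff equal to the average over all tested compounds plus one standard deviation, cut at about 70% in these data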;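 also: luciferase from a UAS reporter driven by GAL4-VP16 transactivation; 0% = DMSO with VP16-transfected cells and 100% = DMSO with cells lacking VP16; higher means less reporter light so more repression of VP16 activity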). The note with it: CHO-S GAL4-VP16 luciferase reporter, at 3.98 µM, stronger effect = higher value.

Oxytocin receptor (Homo sapiens), sequence (P30559 whole entry, looked up): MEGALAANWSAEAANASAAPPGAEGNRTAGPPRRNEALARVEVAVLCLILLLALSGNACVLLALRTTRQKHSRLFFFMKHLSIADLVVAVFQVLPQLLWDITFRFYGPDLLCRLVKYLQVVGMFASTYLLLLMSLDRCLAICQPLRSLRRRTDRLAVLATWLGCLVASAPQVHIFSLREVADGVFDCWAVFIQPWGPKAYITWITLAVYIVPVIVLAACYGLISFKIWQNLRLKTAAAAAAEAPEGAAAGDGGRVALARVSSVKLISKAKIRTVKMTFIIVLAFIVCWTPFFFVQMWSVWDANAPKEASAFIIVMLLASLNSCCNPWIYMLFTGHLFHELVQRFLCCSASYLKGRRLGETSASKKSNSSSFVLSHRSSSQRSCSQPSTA
Insulin-degrading enzyme (Homo sapiens), sequence (P14735 whole entry, looked up): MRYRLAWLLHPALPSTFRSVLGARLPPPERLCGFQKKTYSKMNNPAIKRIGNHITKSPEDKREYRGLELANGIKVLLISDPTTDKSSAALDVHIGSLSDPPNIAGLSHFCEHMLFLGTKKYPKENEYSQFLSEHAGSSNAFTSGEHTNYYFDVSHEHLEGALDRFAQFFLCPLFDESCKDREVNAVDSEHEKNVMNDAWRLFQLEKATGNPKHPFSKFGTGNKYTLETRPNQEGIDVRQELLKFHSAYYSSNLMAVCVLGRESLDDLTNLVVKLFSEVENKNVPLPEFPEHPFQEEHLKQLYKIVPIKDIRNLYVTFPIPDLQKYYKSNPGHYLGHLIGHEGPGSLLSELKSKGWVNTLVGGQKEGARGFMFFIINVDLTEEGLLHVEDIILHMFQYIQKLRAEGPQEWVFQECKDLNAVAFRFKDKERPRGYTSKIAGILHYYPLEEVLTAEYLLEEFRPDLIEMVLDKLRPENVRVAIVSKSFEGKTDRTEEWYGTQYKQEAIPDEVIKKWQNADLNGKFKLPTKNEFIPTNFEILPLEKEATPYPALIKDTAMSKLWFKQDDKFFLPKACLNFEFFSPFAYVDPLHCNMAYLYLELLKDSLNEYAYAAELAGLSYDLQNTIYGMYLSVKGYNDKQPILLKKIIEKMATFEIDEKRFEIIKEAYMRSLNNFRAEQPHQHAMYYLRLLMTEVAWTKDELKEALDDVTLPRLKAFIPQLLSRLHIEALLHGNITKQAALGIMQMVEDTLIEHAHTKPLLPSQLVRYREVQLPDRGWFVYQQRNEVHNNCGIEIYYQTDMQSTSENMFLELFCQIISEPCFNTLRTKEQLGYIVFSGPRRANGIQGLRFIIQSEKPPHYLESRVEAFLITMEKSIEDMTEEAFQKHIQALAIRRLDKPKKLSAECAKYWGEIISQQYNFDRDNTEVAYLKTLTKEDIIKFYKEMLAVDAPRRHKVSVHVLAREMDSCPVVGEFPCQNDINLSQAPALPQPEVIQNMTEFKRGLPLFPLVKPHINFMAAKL
Photoreceptor-specific nuclear receptor (Homo sapiens), sequence (Q9Y5X4 whole entry, looked up): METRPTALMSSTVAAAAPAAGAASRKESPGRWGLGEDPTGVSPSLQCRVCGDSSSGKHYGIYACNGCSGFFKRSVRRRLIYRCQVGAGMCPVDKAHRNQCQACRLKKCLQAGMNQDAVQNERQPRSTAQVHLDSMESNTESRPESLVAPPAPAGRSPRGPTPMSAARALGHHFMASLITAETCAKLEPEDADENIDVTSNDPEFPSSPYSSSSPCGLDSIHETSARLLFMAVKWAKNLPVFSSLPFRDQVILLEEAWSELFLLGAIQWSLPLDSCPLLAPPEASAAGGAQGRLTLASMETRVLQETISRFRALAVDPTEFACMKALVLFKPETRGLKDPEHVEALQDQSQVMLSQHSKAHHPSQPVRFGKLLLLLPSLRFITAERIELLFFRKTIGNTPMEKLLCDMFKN
Vasopressin V1a receptor (Homo sapiens), sequence (P37288 whole entry, looked up): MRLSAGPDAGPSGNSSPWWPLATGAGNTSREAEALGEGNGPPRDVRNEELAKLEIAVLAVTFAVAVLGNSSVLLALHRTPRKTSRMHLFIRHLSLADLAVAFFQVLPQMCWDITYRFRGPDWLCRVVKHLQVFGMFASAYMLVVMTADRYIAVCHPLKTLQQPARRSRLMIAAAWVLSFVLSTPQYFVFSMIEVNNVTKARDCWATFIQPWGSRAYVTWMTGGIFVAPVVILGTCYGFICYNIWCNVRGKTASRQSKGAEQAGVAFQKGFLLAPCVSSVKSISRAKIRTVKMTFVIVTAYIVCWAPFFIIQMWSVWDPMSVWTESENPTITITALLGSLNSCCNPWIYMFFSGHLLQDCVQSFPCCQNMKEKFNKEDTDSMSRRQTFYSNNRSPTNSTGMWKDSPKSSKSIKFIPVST
Nuclear receptor coactivator 1 (Homo sapiens), sequence (Q15788 whole entry, looked up, the tested form may be a part): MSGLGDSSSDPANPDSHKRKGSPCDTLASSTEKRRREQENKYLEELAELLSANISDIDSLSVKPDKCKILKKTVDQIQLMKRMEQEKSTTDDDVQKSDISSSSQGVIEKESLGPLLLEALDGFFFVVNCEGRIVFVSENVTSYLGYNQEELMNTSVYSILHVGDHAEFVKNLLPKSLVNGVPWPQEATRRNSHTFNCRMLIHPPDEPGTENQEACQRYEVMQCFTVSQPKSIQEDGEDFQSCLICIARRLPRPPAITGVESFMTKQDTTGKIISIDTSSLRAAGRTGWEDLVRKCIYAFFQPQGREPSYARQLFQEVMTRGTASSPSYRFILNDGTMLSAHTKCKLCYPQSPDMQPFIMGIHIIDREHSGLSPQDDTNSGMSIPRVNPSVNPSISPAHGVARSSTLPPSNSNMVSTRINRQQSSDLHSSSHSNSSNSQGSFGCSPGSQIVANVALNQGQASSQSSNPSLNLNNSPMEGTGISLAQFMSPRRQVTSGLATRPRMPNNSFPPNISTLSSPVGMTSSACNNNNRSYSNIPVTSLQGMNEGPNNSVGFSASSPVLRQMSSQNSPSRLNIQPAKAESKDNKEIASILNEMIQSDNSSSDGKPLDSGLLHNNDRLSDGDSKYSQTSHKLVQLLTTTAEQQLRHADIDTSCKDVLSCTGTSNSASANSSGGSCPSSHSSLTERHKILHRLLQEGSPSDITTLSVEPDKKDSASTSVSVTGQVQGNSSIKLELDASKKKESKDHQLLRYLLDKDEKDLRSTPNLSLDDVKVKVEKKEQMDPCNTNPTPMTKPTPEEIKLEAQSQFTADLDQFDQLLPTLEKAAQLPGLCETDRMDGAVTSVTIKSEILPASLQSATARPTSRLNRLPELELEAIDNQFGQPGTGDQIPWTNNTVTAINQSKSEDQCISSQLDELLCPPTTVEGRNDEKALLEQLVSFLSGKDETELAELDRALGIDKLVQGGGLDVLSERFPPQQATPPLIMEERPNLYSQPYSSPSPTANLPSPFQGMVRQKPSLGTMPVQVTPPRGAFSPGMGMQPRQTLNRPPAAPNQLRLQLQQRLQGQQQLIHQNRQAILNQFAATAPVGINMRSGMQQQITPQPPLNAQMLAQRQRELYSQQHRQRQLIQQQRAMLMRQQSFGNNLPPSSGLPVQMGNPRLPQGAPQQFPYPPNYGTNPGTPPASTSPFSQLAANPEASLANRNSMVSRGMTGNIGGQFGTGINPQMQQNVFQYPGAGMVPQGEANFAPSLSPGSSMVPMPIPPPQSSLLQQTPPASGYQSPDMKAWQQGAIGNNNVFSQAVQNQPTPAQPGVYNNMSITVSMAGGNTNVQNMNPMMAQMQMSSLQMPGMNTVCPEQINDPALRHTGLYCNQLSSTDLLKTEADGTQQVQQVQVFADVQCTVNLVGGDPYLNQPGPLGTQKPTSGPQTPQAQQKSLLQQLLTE

Consider `COc1cc(C(CCN2CCN(c3ccccc3)CC2)c2c(OC)cc(OC)c3ccc(=O)oc23)cc(OC)c1OC` (stereo not drawn), for which the activation in experiment [1] was -0.33%; in experiment [2], 0.28%.

As for `CCOC(=O)c1ccc(NC(=S)N2CCN(c3ccccn3)CC2)cc1`, in [3], the activation (reported as inhibition) was -3.59%. Also, the inhibition in experiment [4] was -8.54%.

Take `CCCCCCCCCCOC(=O)Cn1c(COc2cccc(OC)c2)[n+](C)c2ccccc21`: the activation was 12% in experiment [1] and 14.7% in [2].

With `CC1(C)Cc2ccccc2-c2[nH]c(=S)[nH]c(=O)c21`, in [3], the activation (reported as inhibition) is 28.7% (active). The inhibition in [4] is 25.9% (active).

For `CC(=O)c1cc(NC(=O)c2ccccc2)c(=O)oc1/C=C/N(C)C`, the inhibition in experiment [5] was 31% (active); in experiment [6], 5.05%.

In the case of `CC1(C)Cc2cccc(OCC(=O)N3CCN(c4ccc([N+](=O)[O-])cc4)CC3)c2O1`, the figures for the inhibition in experiment [5] and in experiment [6] were 4.72% and 19.7%, respectively.

Take `N#C/C(=C\c1ccc(N2CCOCC2)o1)C(=O)N1CCOCC1`: the inhibition in experiment [5] is 14.7%; in experiment [6], 8.42%.

Regarding `O=C(Nc1ccc(Cl)c(Cl)c1)N1CC=C(c2ccccc2)CC1`, the inhibition in experiment [5] is 4.7%; in experiment [6], 8.42%.

Take `Cc1ccc2c(c1)c1ncnc(N3CCc4ccccc4C3)c1n2C`: the inhibition in [5] was 14%; in [6], 7.19%.

In the case of `CCN1/C(=C/c2ccc3ccc(C)cc3[n+]2CC)Sc2ccccc21`, the inhibition was 55.5% (active) in experiment [5] and 107% (active) in [6].

Take `Cc1cccc(N2CCN(C(=O)c3cccc(N4C(=O)C5C6C=CC(C6)C5C4=O)c3)CC2)c1C` (stereo not drawn): the results for the inhibition in experiment [5] and in experiment [6] were 31.1% (active) and 17.6%, respectively.

With `CCN(CC)c1ccc2cc(C(N)=O)/c(=N\NC(=O)c3ccncc3)oc2c1`, the inhibition in [5] is 85.5% (active); in experiment [6], 28.8% (active).

For `CCOc1ccc(Cn2nnc(C(=O)Nc3ccc(OC)cc3OC)c2N)cc1`, the activation is 16.4% in [1] and 14.5% in [2]. Also, the inhibition in experiment [7] was -0.29%; in experiment [8], -0.35%; in experiment [9], -1.47%.

`COc1ccc(N2CCN(C(=O)/C(C#N)=C/c3ccccc3)CC2)cc1`: the results for the inhibition in experiment [5] and in [6] were 8.71% and 5.82%, respectively.

Take `COc1cc(/C=C(\C#N)c2nc3ccccc3[nH]2)ccc1O`: the inhibition in experiment [5] was 134% (active); in experiment [6], 21.9%.

For the compound `CC(C(=O)c1ccc(-c2ccccc2)cc1)[n+]1cccc(Br)c1` (stereo not drawn), the inhibition in [5] was 16.4% (active); in experiment [6] it was 14.3%.

`O=C(CCc1ccc(S(=O)(=O)N2CCOCC2)cc1)Nc1ccc2ccccc2c1`: the inhibition in [5] was 8.6%; in experiment [6], 13.4%.

`Cc1cc(S(=O)(=O)c2cc3ccc(O)c(C)c3oc2=O)ccc1F`: the figures for the activation in [1] and in experiment [2] were 16% and 13.1%, respectively. Also, the inhibition in experiment [10] was -24%; in experiment [11], -0.08%.

Regarding `CS(=O)(=O)N(Cc1ccccc1)c1ccc(C(=O)NN=C2CCCCCC2)cc1`, the inhibition in experiment [5] was 3.28%; in experiment [6] it was 6.18%.

Take `CCCc1nc(SCC(=O)Nc2ccc(S(=O)(=O)N(C)C)cc2)c2ccccc2n1`: the inhibition in [5] is 6.74%; in experiment [6], 21.9%.

Consider `NC(=O)c1c(Nc2nc3c(F)cccc3s2)sc2c1CCCC2`, for which the inhibition in experiment [5] was 12.7%; in experiment [6], 5.16%.

For `CCN1CCCC1CNc1ncnc2c1[nH]c1ccc(F)cc12` (stereo not drawn), the inhibition in experiment [5] is 3.64%; in [6], 8.81%.

Take `CCOc1cc2c(Cl)ncnc2c(OCC)c1OCC`: the inhibition in experiment [5] was 4.73%; in experiment [6], 6.67%.

For the compound `Cn1c2ccccc2c2cc(/C=C(\NC(=O)c3ccccc3)C(=O)NCC(=O)O)ccc21`, the inhibition in [5] is 17.3% (active); in experiment [6], 5.76%.

With `CN(C)S(=O)(=O)c1ccc(Oc2ccc(S(=O)(=O)N(C)C)cc2)cc1`, the activation in experiment [1] is 11.7%; in [2], 11.1%. The figures for the inhibition in [12] and in experiment [13] were 71.8% (active) and 31.9%, respectively.

With `O=C(Oc1c(-c2ccco2)oc2ccccc2c1=O)c1cccnc1`, the figures for the inhibition in experiment [5] and in [6] were 93% (active) and 8.69%, respectively.

Consider `CN(C)c1ccc(/C=C2\NC(=S)N(Cc3ccccc3)C2=O)cc1`, for which the inhibition in [5] is 135% (active); in experiment [6] it was 24.2% (active).

As for `Cc1nn(C)cc1C(=O)c1ccccc1`, the inhibition in [5] was 3.52%; in experiment [6], 5.03%.

Take `CN1/C(=c2/s/c(=C3/C(=O)N(c4ccccc4)NC3=Nc3ccccc3)n(C)c2=O)C(C)(C)c2ccccc21`: the inhibition in experiment [5] is 8.19%; in experiment [6] it was 11.6%.

Turning to `O=C(Nc1ccc(Sc2ccc(Br)cc2)cc1)c1ccco1`, the inhibition was 14.3% in [5] and 20.9% in experiment [6].

Take `CCCC(=O)Nc1c(O)c2ccccc2[nH]c1=O`: the inhibition in experiment [5] was 2.78%; in experiment [6], 9.27%.

Take `CCOC(=O)CC1C(=O)NCCN1c1nc2c(C)cccn2c(=O)c1/C=C1\SC(=S)N(C(C)CC)C1=O` (stereo not drawn): the values for the inhibition in [5] and in experiment [6] were 27.1% (active) and 41.5% (active), respectively.

Turning to `O=C(C1=C[C@H](c2coc3ccccc3c2=O)C[C@H](OCc2ccc(CO)cc2)O1)N1CCN(Cc2ccccc2)CC1`, the results for the inhibition in [5] and in experiment [6] were 2.63% and 17.5%, respectively.
